Where “and” joins values, the source holds several entries; their conditions need not be identical. Equal entries are not always repeated. Calls of active or inactive are those of the source. Calls follow the shape of the dose curve; as a rule, active = well fitted activation curve with a large enough effect; inconclusive = small, poorly fitted or top-dose-only effect; inactive = no such curve, though single readings can be large or run the other way.
target: Cytochrome P450 3A4 (Homo sapiens) (UniProt P08684); assay: qHTS Assay for Activators of Cytochrome P450 3A4 (AID 885); conditions: recombinant CYP3A4, Luciferin-PPXE luminescence, 60 min; series mostly up to 57.1 µM; also: nearly all actives have a fitted effect of over 65% in size
How it was run: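 Luminescent readout of luciferin formed from 25 uM Luciferin-PPXE (KM level) by 20 nM CYP3A4 in 200 mM KPO4, with 60 min NADPH-driven reaction at room temperature after 10 min compound exposure. Ketoconazole (57 uM) defined 100% inhibition.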

Sequence of Cytochrome P450 3A4 (Homo sapiens) (P08684 whole entry, looked up): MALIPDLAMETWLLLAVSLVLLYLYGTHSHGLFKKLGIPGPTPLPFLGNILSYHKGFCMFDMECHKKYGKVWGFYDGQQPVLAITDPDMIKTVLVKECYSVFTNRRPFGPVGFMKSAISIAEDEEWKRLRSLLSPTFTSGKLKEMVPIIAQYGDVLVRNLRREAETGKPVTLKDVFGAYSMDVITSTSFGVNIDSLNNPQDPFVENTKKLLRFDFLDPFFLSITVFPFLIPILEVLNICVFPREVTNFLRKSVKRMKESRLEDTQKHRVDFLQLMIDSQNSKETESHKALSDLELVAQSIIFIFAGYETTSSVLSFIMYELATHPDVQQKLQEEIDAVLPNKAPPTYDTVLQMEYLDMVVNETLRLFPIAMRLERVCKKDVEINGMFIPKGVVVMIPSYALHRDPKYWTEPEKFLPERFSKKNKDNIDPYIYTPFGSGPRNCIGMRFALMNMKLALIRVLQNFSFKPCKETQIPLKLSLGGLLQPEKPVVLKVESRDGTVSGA

Potency, inactive:
O=C(O)c1sccc1S(=O)(=O)Nc1ccccc1N1CCCCC1, CCC1=C2CC[C@H]3C(=O)N(C)C(=O)[C@H]3[C@H]2[C@@]2(Cc3ccccc3)C(=NCCc3c[nH]c4ccccc34)OC(=O)N2C1=O, CCC1=C(OC(=O)N(CC)CC)N2C(=O)OC(=NCCOC)[C@]2(C)[C@H]2C1=CC[C@H]1C(=O)N(CC)C(=O)[C@H]12, COc1c(O)c(O)cc2c1oc1c3ccccc3oc(=O)c21, Cn1c(N)c(C(=O)COC(=O)c2cc(-c3ccco3)nc3ccccc23)c(=O)n(Cc2ccccc2)c1=O

Activity change, positive = activation, inactive:
O=C1[C@H]2[C@H]3[C@H](O)[C@H](O)C/C(=N/OC[C@@H](O)COCc4ccco4)[C@H]3CC[C@@H]2C(=O)N1Cc1ccc2c(c1)OCO2 -88.1% [at 11.4 µM], C=C(C)C(O)/C=C/c1cccc(OC)c1 (centres undefined) -69.2% [at 11.4 µM], O=C1C[C@@H](O)[C@@H](O)[C@H]2[C@@H]3C(=O)N(Cc4ccc5c(c4)OCO5)C(=O)[C@@H]3CC[C@H]12 -78.5% [at 11.4 µM] and -81.2% [at 11.4 µM], COC(=O)C/C=C\[C@@H](C)[C@@H](/C=N\O[C@@H](C)c1cn([C@H](CO)Cc2ccccc2)nn1)OC -56.1% [at 11.4 µM] and -71.3% [at 11.4 µM]

From PubChem BioAssay (NCATS)
